Compound activity from PubChem BioAssay.
The full list was thinned out, with hits kept by preference.
Tg IFNy HTS: T. gondii growth inhibition with IFN-gamma, primary screen, cell-based; Toxoplasma gondii growth in IFN-gamma-treated host cells; hits give low values; AID 1259416, 2018; activity change, negative = inhibition, % (concentration not given with the values); hit rate 3.8% among 69,000; in the data active = activity change below about -70%, passing the limit was not always enough;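 also: host cells are HeLa cells infected with Toxoplasma gondii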
Numbers without * were called inactive; ! = a repeat was not active.

`COc1ccc2c(c1)OCC(Cc1ccc(OC)c(OC)c1)C2=O` (stereo unspecified) gave Tg IFNy HTS -3.4.
CC(=O)NCCc1csc(C2CCCN(C(=O)c3ccccc3)C2)n1 (stereo unspecified) was read as Tg IFNy HTS 62.2.
For COCCN1CCc2ncc(CN(C)Cc3ccco3)n2CC1 the results were Tg IFNy HTS -15.3.
For O=C(c1coc(CN2CCN(c3ccccc3F)CC2)n1)N1CC=CC1 the results were Tg IFNy HTS 8.8.
`COCCN1C(=O)CCc2cc(NS(=O)(=O)c3ccc4c(c3)CCC4)ccc21` gave Tg IFNy HTS -63.2.
Screening CCOC(=O)c1nc(N2CCN(c3ccccc3OC)CC2)c2ccccc2n1 returned Tg IFNy HTS 38.7.
CCN1CCN(Cc2ccc(NC(=O)CN3C(=O)CCc4cc(Br)ccc43)cc2)CC1 was read as Tg IFNy HTS -92.3*.
CC(Cc1cnccn1)n1cc(-c2ccnc3ccccc23)nn1 (stereo unspecified) was read as Tg IFNy HTS -10.6.
For O=C(NCc1ccc(Cl)cc1)c1c(O)c2ccccc2n(-c2ccccc2)c1=O the results were Tg IFNy HTS -124.4*.
`O=C(CCC1N=C2c3ccccc3N=C(SCc3ccccc3F)N2C1=O)NCc1ccc2c(c1)OCO2` (stereo unspecified) gave Tg IFNy HTS -5.2.
Screening Cc1ccccc1-n1nc(C)c2c1CC(C)(C)CC2=O returned Tg IFNy HTS -30.1.
Screening CCCCCCCCCCCCCCCC(=O)OC[C@H](NC(=O)C(Cl)Cl)[C@H](O)c1ccc([N+](=O)[O-])cc1 returned Tg IFNy HTS 19.7.
Screening O=C(COc1ccc(Cl)cc1)N1CCC2(CC1)Nc1ccccc1-n1cccc12 returned Tg IFNy HTS -8.2.
O=C(Cn1ncc2c(N3CCN(c4ccccn4)CC3)ncnc21)Nc1ccccc1Cl was read as Tg IFNy HTS 96.9.
CCOC(=O)c1nc(N2CCN(C3CCCCC3)CC2)c2ccccc2n1 was read as Tg IFNy HTS 3.7.
Screening COc1cccc(-c2nc3c(s2)CN(C(=O)Nc2ccc(Cl)cc2)CC3)c1 returned Tg IFNy HTS -91.6*.
For COc1ccc(-c2nc(N(C)C3CCCCC3)c3ccccc3n2)cc1 the results were Tg IFNy HTS -32.7.
CCOc1ncccc1-c1nc(C)cc(NC)n1 was read as Tg IFNy HTS 7.1.
For Cc1nc(-c2ccc(F)cc2)sc1-c1ccc(SCc2ccccc2Cl)nn1 the results were Tg IFNy HTS -4.2.
CC1=NN(c2ccc(C(=O)O)cc2)C(=O)/C1=C\c1ccc(-c2cc(C)c(C)cc2[N+](=O)[O-])o1 was read as Tg IFNy HTS 38.7.
For CSc1sc(-c2ccn[nH]2)c(-c2ccccc2)c1C#N the results were Tg IFNy HTS -85.1*.
CCn1c(NC(=O)c2ccc(Cl)cc2)nc2ccccc21 was read as Tg IFNy HTS 33.4.
`COc1cc2ncnc(Nc3cccc(Br)c3)c2cc1OC` gave Tg IFNy HTS -79.0*.
For O=C(Nc1cccnc1)[C@H]1C[C@@H]2OCC[C@@H]2N(C(=O)c2ccco2)C1 the results were Tg IFNy HTS -0.7.
Screening COc1ccccc1NC(=O)Nc1ccc(-c2nc(-c3ccc(C)cc3)co2)cc1 returned Tg IFNy HTS -77.2*.
`Cc1ccc(S(=O)(=O)NCCC(c2ccccc2)c2ccco2)cc1` (stereo unspecified) gave Tg IFNy HTS 1.2.
Screening CCOc1ccc(C2c3[nH]c4ccccc4c3CCN2C(=O)c2ccncc2)cc1 (stereo unspecified) returned Tg IFNy HTS -3.8.
`Cc1cc(C)nc(N2CCC(c3cc(C(=O)Nc4nccs4)c4ccccc4n3)C2)n1` (stereo unspecified) gave Tg IFNy HTS -7.3.
For c1ccc(CSc2nccc(-c3ccc4c(c3)CCO4)n2)cc1 the results were Tg IFNy HTS -80.9*.
`COc1ccccc1-c1nc(Cn2nnc(C(=O)Nc3ccccc3F)c2C)c(C)o1` gave Tg IFNy HTS 70.9.
For CN(Cc1cnccn1)C(=O)c1ccc(CSc2ncccn2)o1 the results were Tg IFNy HTS 3.3.
`Cc1[nH]n(-c2ccccc2)c(=O)c1N=Nc1c(C)n(C)n(-c2ccccc2)c1=O` gave Tg IFNy HTS -92.5*.
For CC1CCCN(C(=O)c2nc(-c3cccc(F)c3)n3c2CCCCC3)C1 (stereo unspecified) the results were Tg IFNy HTS 3.1.
Screening Cc1oc(-c2ccc(C(=O)NCCN3CCCC3)cc2)nc1CN1CCN(c2ccccc2)CC1 returned Tg IFNy HTS -76.0*.
For CC(C)(C)OC(=O)N1CCCC(c2ccnc3cc(-c4cccc(F)c4)nn23)C1 (stereo unspecified) the results were Tg IFNy HTS 21.3.
Screening CCc1nc(SCC(=O)N2c3ccccc3Sc3ccccc32)c2ccccc2n1 returned Tg IFNy HTS -82.5*.
`Cc1ccc(-c2ccc(S(C)(=O)=O)cc2)cn1` gave Tg IFNy HTS -4.4.
`CC(C(=O)N1CCC(C(O)(c2ccccc2)c2ccccc2)CC1)n1ccnc1` (stereo unspecified) gave Tg IFNy HTS -11.3.
For Cc1oc2c(O)c(O)ccc2c(=O)c1-c1ccccc1 the results were Tg IFNy HTS 43.3.
O=C(CCn1c(=O)sc2ccccc21)Nc1ccc(S(=O)(=O)N2CCCCC2)cc1 was read as Tg IFNy HTS -88.1*.
Screening Cc1c(Cl)cccc1S(=O)(=O)N1[C@H]2CCNC[C@@H]1CC2 returned Tg IFNy HTS -0.5.
Screening Cn1c(=O)c2c(nc(SCCN3CCCCC3)n2C)n(C)c1=O returned Tg IFNy HTS -5.3.
`Cc1ncsc1C(=O)N1CCC2(CC1)CC(CC(=O)O)c1ccccc1O2` (stereo unspecified) gave Tg IFNy HTS -5.7.
For CCN(Cc1nccn1C)C(=O)c1ccc(-c2cccc3ncccc23)nc1 the results were Tg IFNy HTS -2.3.
Cc1cc(C)cc(S(=O)(=O)N2CCC[C@@H]2C(=O)NCCc2csc(-c3ccccc3)n2)c1 was read as Tg IFNy HTS -41.6.
`CCn1c(CC2CCN(C(=O)c3[nH]c4ccccc4c3C)CC2)n[nH]c1=O` gave Tg IFNy HTS -46.8.
`N#Cc1c(F)cccc1Oc1ccccc1` gave Tg IFNy HTS 31.7.
`COc1nccnc1-c1c[nH]c2ccc(C)cc12` gave Tg IFNy HTS 137.9.
CC(C)C(=O)NCCc1csc(C2CCN(C(=O)Nc3ccccc3F)CC2)n1 was read as Tg IFNy HTS -14.9.
Screening Cc1nc(-c2cccnc2)ncc1C(=O)N(C)CCC(O)c1ccccc1 (stereo unspecified) returned Tg IFNy HTS -0.6.
Screening CN(CCOc1ccc(CC(Nc2ccccc2C(=O)c2ccccc2)C(=O)O)cc1)c1ccccn1 (stereo unspecified) returned Tg IFNy HTS 7.0.
For N#CCC(=O)N1CCCn2c(nnc2Cn2cccn2)C1 the results were Tg IFNy HTS -0.8.
For CC[C@H](C)[C@H]1O[C@]2(CC[C@@H]1C)C[C@@H]1C[C@@H](C/C=C(\C)[C@@H](O[C@H]3C[C@H](OC)[C@@H](O[C@H]4C[C@H](OC)[C@@H](O)[C@H](C)O4)[C@H](C)O3)[C@@H](C)/C=C/C=C3\CO[C@@H]4[C@H](O)C(C)=C[C@@H](C(=O)O1)[C@]34O)O2 the results were Tg IFNy HTS -86.8*!.
`C=CCc1ccc(OCc2ccc(C(=O)N3CCc4ccccc43)o2)c(OC)c1` gave Tg IFNy HTS 19.2.
